In PubChem BioAssay (EPA / NIEHS):
Results filed as inconclusive are left out. Activity calls are given as the source filed them. Rule for the calls, unless noted: active = hit-call score of the fitted dose curve at least 0.9, where 1 is the maximum; inactive = score below 0.9.

What was measured:
[1] = read-out: Monokine induced gamma interferon (MIG), CXCL9 (gene 4283); test: BSK_3C_MIG: BioMAP Diversity Plus: 3C Assay for Monokine induced gamma interferon (MIG) Biomarker Activity (AID 2283021); details: primary human endothelial cells (HUVEC); actives raise or lower the signal
Method in brief: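 ELISA measurement of MIG in human umbilical vein endothelial cells 24 h after treatment. Cytotoxicity tracked by SRB staining in parallel cultures; gain or loss of signal fitted relative to DMSO.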

[2] = biological target: human Vitamin D Receptor (VDR), VDR (gene 7421) (UniProt P11473); test: ATG_VDR_TRANS: Attagene TRANS-FACTORIAL HepG2 Assay for human Vitamin D Receptor (VDR) (AID 2283022; active = hit-call score of the fitted dose curve at least 0.9, where 1 is the maximum)
Method in brief: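 Multiplexed TRANS reporter in HepG2; 24 h treatment; reporter mRNA by RT-PCR plus capillary electrophoresis; upregulation scored relative to DMSO.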

[3] = BSK_3C_SRB: Viability Assessment in the BioMAP Diversity Plus: 3C Assay (AID 2283023); details: primary human endothelial cells (HUVEC);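 note: fitted both ways against DMSO so a hit may be signal rise or drop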
Method in brief: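 Overt cytotoxicity is gauged in parallel confluent HUVEC cultures by SRB total-protein staining at the time of biomarker measurement, 24 h after dosing. Gain or loss of signal is fitted versus DMSO.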

[4] = read-out: Matrix Metallopeptidase 1 (MMP1), MMP1 (gene 4312); test: BSK_BE3C_MMP1: BioMAP Diversity Plus: BE3C Assay for Matrix Metallopeptidase 1 (MMP1) Biomarker Activity (AID 2283024); details: primary human bronchial epithelial cells; actives raise or lower the signal
Method in brief: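 ELISA measurement of MMP-1 after 24 h compound exposure of primary human bronchial epithelial cells. Changes in either direction fitted relative to DMSO; parallel SRB staining checked overt cytotoxicity.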

[5] = BSK_3C_Vis: BioMAP Diversity Plus: 3C Assay for Morphology Visualization (AID 2283025); details: primary human endothelial cells (HUVEC);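 note: fitted both ways so gain or loss versus DMSO counts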;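 for AC50: light microscopy image of cell morphology used as background control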
Method in brief: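 Light-microscopy visualization of HUVEC cultures at 24 h post-treatment, with DMSO as baseline for bidirectional fitting.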

[6] = read-out: Pselectin, SELP (gene 6403); test: BSK_4H_Pselectin: BioMAP Diversity Plus: 4H Assay for Pselectin Biomarker Activity (AID 2283026); details: primary human endothelial cells (HUVEC); actives raise or lower the signal
Method in brief: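 ELISA of surface P-selectin on HUVEC, 24 h after dosing, with parallel SRB staining (0.1% after 10% TCA fixation, 560 nm) for overt cytotoxicity. Activity fitted in both directions relative to DMSO.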

[7] = BSK_4H_SRB: Viability Assessment in the BioMAP Diversity Plus: 4H Assay (AID 2283027); details: primary human endothelial cells (HUVEC);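 note: cells exposed to compound for 24 h before staining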;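 for AC50: curves fitted both ways versus DMSO so AC50 may be loss or gain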
Method in brief: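 Cytotoxicity readout: sulforhodamine B (0.1%) staining of total protein after 10% TCA fixation, measured at 560 nm in human umbilical vein endothelium at 24 h. DMSO set the baseline; fitting was bidirectional.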

[8] = BSK_BE3C_SRB: Viability Assessment in the BioMAP Diversity Plus: BE3C Assay (AID 2283028); details: primary human bronchial epithelial cells
Method in brief: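 SRB total-protein staining (0.1%, after TCA fixation) of chemically dosed human bronchial epithelial primary cells at 24 h; DMSO serves as the negative control for bidirectional curve fitting.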

[9] = read-out: Thrombomodulin, THBD (gene 7056); test: BSK_3C_Thrombomodulin: BioMAP Diversity Plus: 3C Assay for Thrombomodulin Biomarker Activity (AID 2283029); details: primary human endothelial cells (HUVEC); actives raise or lower the signal
Method in brief: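 ELISA measurement of thrombomodulin on HUVEC surface 24 h after chemical dosing; activity fitted in both directions relative to DMSO vehicle.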

[10] = read-out: Urokinase-type plasminogen activator receptor (uPAR), PLAUR (gene 5329); test: BSK_4H_uPAR: BioMAP Diversity Plus: 4H Assay for Urokinase-type plasminogen activator receptor (uPAR) Biomarker Activity (AID 2283030); details: primary human endothelial cells (HUVEC); actives raise or lower the signal
Method in brief: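 Endpoint derived via bidirectional curve fitting against DMSO baseline; readout was ELISA detection of uPAR on umbilical vein endothelial cells at 24 h post-treatment, with SRB-stained parallel cultures assessing cytotoxicity.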

[11] = read-out: Vascular endothelial growth factor receptor 2 (Homo sapiens) (UniProt P35968); test: BSK_4H_VEGFRII: BioMAP Diversity Plus: 4H Assay for Vascular endothelial growth factor receptor 2 (VEGFR2) Biomarker Activity (AID 2283031); details: primary human endothelial cells (HUVEC); actives raise or lower the signal
Method in brief: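 In this multiplexed HUVEC system, biomarker ELISA was performed after 24 h chemical exposure. Parallel SRB staining (TCA fixation, 560 nm) tracked cytotoxicity; DMSO served as baseline.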

[12] = read-out: Human Leukocyte Antigen - DR isotype (HLADR), HLA-DRA (gene 3122); test: BSK_BE3C_HLADR: BioMAP Diversity Plus: BE3C Assay for Human Leukocyte Antigen - DR isotype (HLADR) Biomarker Activity (AID 2283032); details: primary human bronchial epithelial cells; actives raise or lower the signal
Method in brief: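 Cell-surface HLA-DR ELISA readout at 24 h after dosing in the BE3C primary human lung bronchial epithelial system; gain or loss of signal against DMSO, with parallel sulforhodamine B staining of total protein for overt cytotoxicity.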

[13] = read-out: Vascular cell adhesion molecule 1 (VCAM1), VCAM1 (gene 7412); test: BSK_4H_VCAM1: BioMAP Diversity Plus: 4H Assay for Vascular cell adhesion molecule 1 (VCAM1) Biomarker Activity (AID 2283033); details: primary human endothelial cells (HUVEC); actives raise or lower the signal;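 for outcome: cell-surface VCAM-1 protein measured by ELISA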
Method in brief: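 VCAM-1 ELISA read 24 h after chemical dosing of HUVEC in the BioMAP 4H system, with gain or loss of signal fitted relative to DMSO. Parallel SRB staining (560 nm) checked overt cytotoxicity.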

[14] = read-out: Monokine induced gamma interferon (MIG), CXCL9 (gene 4283); test: BSK_BE3C_MIG: BioMAP Diversity Plus: BE3C Assay for Monokine induced gamma interferon (MIG) Biomarker Activity (AID 2283035); details: primary human bronchial epithelial cells; actives raise or lower the signal;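 for outcome: MIG protein measured by ELISA in BE3C cultures after 24 h of dosing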
Method in brief: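 hu bronchial epithelial 1° cells, 24 h cpd; MIG by ELISA; bidirectional fit, DMSO = baseline.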

[15] = read-out: Transforming growth factor beta 1 (TGFb1), TGFB1 (gene 7040); test: BSK_BE3C_TGFb1: BioMAP Diversity Plus: BE3C Assay for Transforming growth factor beta 1 (TGFb1) Biomarker Activity (AID 2283036;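 note: TGF-b1 protein level measured by ELISA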); details: primary human bronchial epithelial cells; actives raise or lower the signal
Method in brief: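 ELISA readout of TGF-b1 from human lung bronchial epithelial primary cells, taken 24 h post-treatment. Gain or loss of signal fitted relative to DMSO baseline, with parallel SRB staining for overt cytotoxicity.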

[16] = read-out: Plasminogen activator inhibitor-1 (PAI1), SERPINE1 (gene 5054); test: BSK_BE3C_PAI1: BioMAP Diversity Plus: BE3C Assay for Plasminogen activator inhibitor-1 (PAI1) Biomarker Activity (AID 2283037); details: primary human bronchial epithelial cells; actives raise or lower the signal
Method in brief: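 PAI-1 was measured by ELISA in human primary bronchial epithelial cultures 24 h after chemical dosing, with cytotoxicity checked by SRB total-protein staining in parallel cultures. Activity was fitted in both directions relative to DMSO.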

[17] = read-out: urokinase plasminogen activator (uPA), PLAU (gene 5328); test: BSK_BE3C_uPA: BioMAP Diversity Plus: BE3C Assay for urokinase plasminogen activator (uPA) Biomarker Activity (AID 2283038); details: primary human bronchial epithelial cells; actives raise or lower the signal;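 for outcome: uPA protein level quantified by ELISA in cell cultures; uPA read one day after compound addition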
Method in brief: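 Using confluent primary human lung bronchial epithelial cultures, we dosed chemicals, waited 24 h, then ran a uPA ELISA, fitting bidirectionally against DMSO.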

[18] = read-out: Urokinase-type plasminogen activator receptor (uPAR), PLAUR (gene 5329); test: BSK_BE3C_uPAR: BioMAP Diversity Plus: BE3C Assay for Urokinase-type plasminogen activator receptor (uPAR) Biomarker Activity (AID 2283039); details: primary human bronchial epithelial cells; actives raise or lower the signal;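 note: cells exposed to compound for one day before measurement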
Method in brief: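 uPAR levels were measured by ELISA after 24 h compound treatment of primary human bronchial epithelial cells, fitted in both directions relative to DMSO. Parallel SRB staining served as the cytotoxicity read-out.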

[19] = read-out: Interleukin-8 (IL8), CXCL8 (gene 3576); test: BSK_3C_IL8: BioMAP Diversity Plus: 3C Assay for Interleukin-8 (IL8) Biomarker Activity (AID 2283020); details: primary human endothelial cells (HUVEC); actives raise or lower the signal
Method in brief: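 IL-8 was measured by ELISA in HUVEC cultures 24 h after chemical dosing, with gain or loss of signal fitted relative to DMSO. Parallel SRB total-protein staining tracked overt cytotoxicity.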

[20] = read-out: Interferon-gamma inducible Protein 10 (IP10), CXCL10 (gene 3627); test: BSK_BE3C_IP10: BioMAP Diversity Plus: BE3C Assay for Interferon-gamma inducible Protein 10 (IP10) Biomarker Activity (AID 2283034); details: primary human bronchial epithelial cells; actives raise or lower the signal
Method in brief: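 IP-10 quantified by ELISA in human primary bronchial epithelial cell cultures at 24 hours post-dosing. Gain or loss of signal fitted relative to DMSO; parallel SRB staining assessed overt cytotoxicity.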

Sequence of human Vitamin D Receptor (VDR), VDR (gene 7421) (P11473 whole entry, looked up): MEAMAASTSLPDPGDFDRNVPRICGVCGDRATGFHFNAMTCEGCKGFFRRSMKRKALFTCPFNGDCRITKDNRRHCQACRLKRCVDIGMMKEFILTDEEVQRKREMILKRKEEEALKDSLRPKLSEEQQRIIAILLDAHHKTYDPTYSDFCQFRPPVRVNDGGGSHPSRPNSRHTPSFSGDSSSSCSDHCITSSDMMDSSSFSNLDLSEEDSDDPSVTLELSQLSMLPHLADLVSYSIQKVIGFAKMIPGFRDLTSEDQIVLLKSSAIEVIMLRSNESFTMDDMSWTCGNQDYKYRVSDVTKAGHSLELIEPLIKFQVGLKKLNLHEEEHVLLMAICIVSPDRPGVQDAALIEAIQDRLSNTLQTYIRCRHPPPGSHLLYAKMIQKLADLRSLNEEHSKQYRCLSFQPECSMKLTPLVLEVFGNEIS

With `Cc1c(C(=O)O)c(O)cc2c1C(=O)c1c(O)c([C@@H]3O[C@H](CO)[C@@H](O)[C@H](O)[C@H]3O)c(O)c(O)c1C2=O` the outcome [1] was “inactive”, the outcome [2] was “inactive” and the outcome [3] was “inactive”. The outcome [4] was “inactive”, the outcome [5] was “inactive” and the outcome [6] was “inactive”. For the same molecule, the outcome [7] was “inactive”, the outcome [8] was “inactive” and the outcome [9] was “inactive”. For the same molecule, the outcome [10] was “inactive”, the outcome [11] was “inactive” and the outcome [12] was “inactive”. For the same molecule, the outcome [13] was “inactive”, the outcome [14] was “inactive” and the outcome [15] was “inactive”. The outcome [16] was “inactive”, the outcome [17] was “inactive” and the outcome [18] was “inactive”.
With `Cc1cccc(Nc2cc(Cl)nc(SCC(=O)O)n2)c1C` the outcome [19] was “inactive”, the outcome [1] was “inactive” and the outcome [3] was “inactive”. For the same molecule, the outcome [4] was “inactive”, the outcome [5] was “inactive” and the outcome [6] was “inactive”. The outcome [7] was “inactive”, the outcome [9] was “inactive” and the outcome [10] was “inactive”. For the same molecule, the outcome [11] was “inactive”, the outcome [12] was “inactive” and the outcome [13] was “inactive”. For the same molecule, the outcome [20] was “inactive”, the outcome [15] was “inactive” and the outcome [16] was “inactive”. The outcome [17] was “inactive” and the outcome [18] was “inactive”.
For `NCC1(Cc2noc(=O)[nH]2)CCCCC1`, the outcome [19] was “inactive”, the outcome [1] was “inactive” and the outcome [3] was “inactive”. The outcome [5] was “inactive”, the outcome [6] was “inactive” and the outcome [7] was “inactive”. For the same molecule, the outcome [8] was “inactive”, the outcome [9] was “inactive” and the outcome [10] was “inactive”. For the same molecule, the outcome [11] was “inactive”, the outcome [12] was “inactive” and the outcome [13] was “inactive”. For the same molecule, the outcome [15] was “inactive”, the outcome [16] was “inactive” and the outcome [17] was “inactive”. The outcome [18] was “inactive”.
For `Cc1nc(-c2ccc3c(c2)CCN(CCC2CCC(NC(=O)/C=C/c4ccc(F)cc4)CC2)CC3)no1` (centres undefined), the AC50 [19] was 7.5 µM (active), the outcome [1] was “inactive” and the AC50 [3] was 6.26 µM (active). For the same molecule, the AC50 [5] was 6.4 µM (active), the AC50 [6] was 5.65 µM (active) and the AC50 [7] was 6.89 µM (active). For the same molecule, the outcome [8] was “inactive”, the AC50 [9] was 9.3 µM (active) and the outcome [10] was “inactive”. The outcome [11] was “inactive”, the AC50 [12] was 12.8 µM (active) and the AC50 [13] was 9.3 µM (active). The AC50 [20] was 15 µM (active), the AC50 [14] was 13.5 µM (active) and the outcome [15] was “inactive”. For the same molecule, the outcome [16] was “inactive”, the AC50 [17] was 9.94 µM (active) and the outcome [18] was “inactive”.
